This is a sample that favours compounds with a hit; in the whole collection about 2.4% have one here.
ERK AVP inh: vasopressin-driven ERK pathway inhibition; 72,000 tested, 0.99% active; AID 995; HEK293-V1b, vasopressin-stimulated pERK AlphaScreen; Potency, µM (titrated, usually from 57.5 µM), for inactives: at the highest dose activity, negative = inhibition, actives largely listed as inhibitors; also: potency is read from the fitted curve at half-maximal effect; % is scaled to controls: 0 for no effect and ±100 for the full control effect; nearly all actives have a fitted effect of over 55% in size
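qHTS, compounds titrated on V1b-expressing HEK293 cells. Preincubation 30 min at 37C, vasopressin 25 nM for 5 min, lysis 10 min, bead incubation 5 hr at room temperature.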
BRCT PPI green: inhibitors of human BRCA1 BRCT-phosphoprotein interaction (green fluorophore); P38398; BRCA1 BRCT-phosphopeptide binding, green fluorescence polarization; Potency, µM (titrated, usually from 76.9 µM), inactives show top-dose activity change, negative = inhibition, usual class: inhibitors; 75,000 tested, 0.05% active; AID 875;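 also: potency is read from the fitted curve at half-maximal effect; plate controls were peptide without protein for full effect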
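Compounds were incubated for 12 min at room temperature with a complex of 100 nM fluorescein-tagged pBACH1 decapeptide and 250 nM His-tagged BRCT protein. Buffer was phosphate pH 7.3 with EDTA, DTT and Tween 20. Disruption of binding lowers the polarization signal.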
Pol III holo inh: DNA polymerase III holoenzyme inhibition; reconstituted DNA polymerase III holoenzyme replication, biochemical; Potency, µM (series often up to 57.1 µM), inactives show at the top dose activity change, negative = inhibition; 71,000 tested, 0.25% active; AID 603; also: potency is read from the fitted curve at half-maximal effect; % is scaled to controls: 0 for no effect and ±100 for the full control effect
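Reconstituted *E. coli* holoenzyme (0.35 nM Pol III, 1 nM beta, 154 nM SSB, 2 nM primase) was preincubated with compound for 15 min at RT. Synthesis on 1.4 nM ssM13Gori ran 35 min, then was stopped with PicoGreen/EDTA and read as dsDNA fluorescence.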
YjeE inh: displaces an ADP probe from E. coli YjeE (TsaE); Potency, µM; purified YjeE enzyme, qHTS inhibition assay; 71,000 tested, 0.05% active; AID 605; P0AF67
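Purified YjeE (10 uM) with BODIPY Texas Red-labeled ADP probe (2 uM); compounds pin-transferred, 15 min at room temperature. Binding inhibition read as decreased fluorescence polarization; ADP titration as control.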
BRCT PPI red: BRCT-phosphoprotein interaction inhibition (red fluorophore) | BRCT-phosphopeptide binding, red fluorescence polarization | 75,000 tested, 0.03% active | Potency, µM (titrated, usually from 76.9 µM), for the others: at the highest dose activity change, negative = inhibition, usual class: inhibitors | P38398; also: % is scaled to controls: 0 for no effect and ±100 for the full control effect
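Fluorescence polarization: 100 nM His-tagged BRCA1 BRCT with 100 nM TAMRA-labelled phospho-BACH1 decapeptide, phosphate buffer pH 7.3 with 150 mM NaCl, DTT, 0.01% Tween 20; 12 min RT. Binding inhibition seen as FP decrease.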
ALOX15 inhib: inhibitors of human 15-lipoxygenase (ALOX15). P16050. 74,000 tested, 1.4% active. purified 15hLO-1, xylenol orange hydroperoxide absorbance. AID 887. Potency, µM (series often up to 57.1 µM), without a hit: at the highest dose activity change, negative = inhibition, most hits filed as inhibitors; also: potency is read from the fitted curve at half-maximal effect; % is scaled to controls: 0 for no effect and ±100 for the full control effect; nearly all actives have a fitted effect of over 55% in size
Target sequence (P16050 whole entry, looked up): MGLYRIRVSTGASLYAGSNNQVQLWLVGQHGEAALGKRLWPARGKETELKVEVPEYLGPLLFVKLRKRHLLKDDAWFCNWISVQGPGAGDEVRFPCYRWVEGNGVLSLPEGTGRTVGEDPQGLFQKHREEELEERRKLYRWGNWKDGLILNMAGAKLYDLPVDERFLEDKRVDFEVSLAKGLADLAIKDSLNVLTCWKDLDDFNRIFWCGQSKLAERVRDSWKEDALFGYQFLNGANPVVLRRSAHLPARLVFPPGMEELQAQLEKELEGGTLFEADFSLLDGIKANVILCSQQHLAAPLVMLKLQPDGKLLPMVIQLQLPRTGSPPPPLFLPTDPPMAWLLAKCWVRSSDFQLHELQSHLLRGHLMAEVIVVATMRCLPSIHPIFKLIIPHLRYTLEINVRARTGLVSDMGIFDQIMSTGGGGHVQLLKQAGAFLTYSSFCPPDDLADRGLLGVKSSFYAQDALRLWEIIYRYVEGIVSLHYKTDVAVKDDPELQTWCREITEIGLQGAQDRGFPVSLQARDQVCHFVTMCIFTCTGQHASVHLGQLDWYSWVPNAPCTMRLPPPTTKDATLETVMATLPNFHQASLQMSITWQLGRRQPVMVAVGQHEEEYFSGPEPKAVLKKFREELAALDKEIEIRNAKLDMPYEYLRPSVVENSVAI
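Compounds were preincubated 15 min at room temperature with 40 nM purified human enzyme (25 mM Hepes pH 7.5, 0.01% Triton X-100); 50 uM arachidonic acid reacted 6 min. Fe-xylenol orange detection, 30 min, absorbance ratio 573/405 nm.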
Starred values were filed as active, the others as inactive; ! = not confirmed by another sample; [ ] = remark or other dose. Calls follow the shape of the dose curve; as a rule, active = well fitted curve in the direction sought with a large enough effect; inconclusive = small, poorly fitted or top-dose-only effect, or another doubt; inactive = no such curve, though single readings can be large; an effect the other way counts as inactive or inconclusive.

For COc1ccc(-c2noc(C)c2-c2ccc3ccccc3n2)c(O)c1 the results were ERK AVP inh -17%, BRCT PPI green -2%, Pol III holo inh -2%, YjeE inh inactive, BRCT PPI red 1% and ALOX15 inhib 16µM*.
Screening Cc1cc(NC(=O)CSc2nc3c(c(-c4cccnc4)c2C#N)CCC3)no1 returned ERK AVP inh -19%, BRCT PPI green 0%, Pol III holo inh 3.2µM*, YjeE inh inactive, BRCT PPI red 2% and ALOX15 inhib -5%[11.4 µM].
For O=C(Cc1ccc(Cl)cc1)Nc1ccc(-c2nnc(-c3ccco3)o2)cc1 the results were ERK AVP inh -24%, BRCT PPI green 2%, Pol III holo inh 20µM*, YjeE inh inactive, BRCT PPI red 0% and ALOX15 inhib -9%.
For O=C(NCC1CCCO1)C1c2ccccc2C(=O)N1C1CCCCCC1 (centres undefined) the results were ERK AVP inh 14%, BRCT PPI green 0%, Pol III holo inh 0%, YjeE inh inactive, BRCT PPI red 0% and ALOX15 inhib 11%.
NC(=O)SCC(=O)Nc1ccc(Cl)c(Cl)c1 was read as ERK AVP inh 13%, BRCT PPI green -1%, Pol III holo inh 4%, YjeE inh inactive, BRCT PPI red 0% and ALOX15 inhib inconclusive.
Cc1ccc2c(c1)CCCN2C(=O)Nc1ccc2c(c1)OCO2 was read as ERK AVP inh -14%, BRCT PPI green -4%, Pol III holo inh 3%, YjeE inh inactive, BRCT PPI red -1% and ALOX15 inhib 20µM*.
Screening Cn1c(C(=O)N2CCCC(C(=O)NCc3cccs3)C2)cc2sccc21 (centres undefined) returned ERK AVP inh inconclusive, BRCT PPI green 0%, Pol III holo inh 0%, YjeE inh inactive, BRCT PPI red 1% and ALOX15 inhib -6%.
COc1ccc(-c2nsc3c(N4CCN(C(=O)c5ccco5)CC4)ncnc23)cc1 was read as ERK AVP inh 24%, BRCT PPI green -1%, Pol III holo inh -6%, YjeE inh inactive, BRCT PPI red 0% and ALOX15 inhib -5%.
For COc1ccc(OCC2CC3C(CCC(C)C3c3ccc(Br)cc3)C(=O)O2)cc1 (centres undefined) the results were ERK AVP inh 9%[11.5 µM], BRCT PPI green 0%[15.4 µM], BRCT PPI red 2%[15.4 µM] and ALOX15 inhib -11%[11.4 µM].
`COc1ccc(-n2c(C)cc(C(=O)Cn3c(NCCO)nc4ccccc43)c2C)cc1` gave ERK AVP inh 10µM*, BRCT PPI green 0%, Pol III holo inh inconclusive, YjeE inh inactive, BRCT PPI red 0% and ALOX15 inhib -21%.
O=C(c1cccc(F)c1)N1CCN(C(=O)c2cc(-c3ccc(Cl)cc3Cl)on2)CC1 was read as ERK AVP inh inconclusive, BRCT PPI green 2%, Pol III holo inh 2%, YjeE inh inactive, BRCT PPI red -1% and ALOX15 inhib 16µM*.
S=C(S)O[C@@H]1C[C@@H]2C[C@H]1[C@@H]1CCC[C@H]21 was read as ERK AVP inh -14%, BRCT PPI green -2%, Pol III holo inh -8%, YjeE inh inactive, BRCT PPI red -1% and ALOX15 inhib 25µM*!.
For Cc1cc(=O)c2c(O)c(O)ccc2o1 the results were ERK AVP inh 23%, BRCT PPI green -4%, Pol III holo inh -3%, YjeE inh inactive, BRCT PPI red 1% and ALOX15 inhib inconclusive.
`CCc1cc(=O)oc2cc(C)c3c(C)coc3c12` gave ERK AVP inh -20%, BRCT PPI green -2%, Pol III holo inh -7%, YjeE inh inactive, BRCT PPI red 0% and ALOX15 inhib 3%.
`N=C1C=CC(=C(c2ccc(N)cc2)c2ccc(N)cc2)C=C1` gave ERK AVP inh 13µM*, BRCT PPI green 6%[15.4 µM], Pol III holo inh -15%[11.4 µM], YjeE inh inconclusive, BRCT PPI red 1%[15.4 µM] and ALOX15 inhib 5%[11.4 µM].
`OC(COc1ccc2cc(Br)ccc2c1)CN1CCN(c2ccccn2)CC1` (centres undefined) gave ERK AVP inh 25µM*, BRCT PPI green -1%, Pol III holo inh -5%, YjeE inh inactive, BRCT PPI red -1% and ALOX15 inhib -15%.
`C[C@H]1C[C@@H]2[C@@H]([C@@H](O)C[C@@]3(C)[C@H]2CC[C@]3(O)C(=O)CO)[C@@]2(C)C=CC(=O)C=C12` gave ERK AVP inh 6%[25.7 µM], BRCT PPI green 0%[34.4 µM], Pol III holo inh -6%[25.6 µM], YjeE inh inactive, BRCT PPI red 0%[34.4 µM] and ALOX15 inhib -1%[25.6 µM].
`CN1CCN(CCCN2c3ccccc3Sc3ccc(C(F)(F)F)cc32)CC1` gave ERK AVP inh 25µM*!, BRCT PPI green -3%[15.4 µM], Pol III holo inh -18%[11.4 µM], YjeE inh inactive, BRCT PPI red 1%[15.4 µM] and ALOX15 inhib inconclusive.

Screens deposited in PubChem by National Center for Advancing Translational Sciences (NCATS).
